# S1P2 agonist = agonists of human S1P2 receptor; O95136; hit rate 0.46% among 97,000; AID 729; activation, % at 4.5 µM; S1P2-expressing cell line, agonist reporter read-out; in the data active = activation above about 16%;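 also: 0% = vehicle low control and 100% = maximal reference agonist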
# Target sequence (O95136 whole entry, looked up): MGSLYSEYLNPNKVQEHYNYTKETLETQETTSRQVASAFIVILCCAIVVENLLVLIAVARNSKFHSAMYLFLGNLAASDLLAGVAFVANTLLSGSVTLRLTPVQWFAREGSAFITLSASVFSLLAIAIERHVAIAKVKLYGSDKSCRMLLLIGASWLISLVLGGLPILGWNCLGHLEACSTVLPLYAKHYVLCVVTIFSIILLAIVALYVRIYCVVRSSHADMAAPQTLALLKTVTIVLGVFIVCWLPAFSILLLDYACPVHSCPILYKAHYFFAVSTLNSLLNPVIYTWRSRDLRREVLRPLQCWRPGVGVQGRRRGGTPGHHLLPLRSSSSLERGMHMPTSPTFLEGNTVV
# GALR2 antag = antagonists of human galanin receptor 2 (GALR2) | O43603 | inhibition, % at 4 µM | GALR2-expressing cells, antagonist mode | hit rate 0.39% among 140,000; in the data active = inhibition above about 27%;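 also: cells stimulated with galanin 1-16 at roughly its EC80; 0% = agonist challenge control and 100% = basal control without agonist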
# PostGolgi yeast = growth inhibition of a yeast mutant, post-Golgi transport screen. post-Golgi transport phenotypic cell assay. inhibition, % at 10 µM. hit rate 0.9% among 98,000. AID 739;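 also: yeast cells grown in 1536-well plates; yeast grown about 18 h at 30C before absorbance read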
# S1P2 blocker = blocks the human S1P2 receptor; O95136; cell-based S1P2 antagonist assay, inhibition at 5 uM; inhibition, % at 5 µM; hit rate 0.21% among 97,000; AID 736; in the data active = inhibition above about 45%;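 also: CRE beta-lactamase reporter cells expressing human S1P2 stimulated with S1P; 0% = agonist at EC80 alone and 100% = agonist plus reference antagonist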
# PostGolgi ctrl = inhibits growth of the yeast control strain; efflux-deficient yeast background strain, growth absorbance A615, 16 h; inhibition, % at 10 µM; hit rate 5% among 98,000; AID 738
# GALR2 ag = activates the human galanin receptor 2; GALR2-expressing cells, agonist activation read-out; hit rate 0.48% among 140,000; activation, % (no concentration beside the values); O43603; in the data active = activation above about 5%, passing the limit was not always enough;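 also: 0% = vehicle buffer wells and 100% = reference agonist at full effect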
# GALR2 agon conf = confirmation of human galanin receptor 2 (GALR2) agonists; shares compounds with GALR2 ag; GALR2-expressing cells, agonist activation; hit rate 10% among 460; activation, % at 5.6 µM; AID 864; in the data active = activation above about 8.4%;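 also: 0% = buffer-only vehicle wells and 100% = full reference agonist response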
# BLA act counter = activates beta-lactamase reporter in GALR2 agonist counterscreen; CHO NFAT-bla reporter, beta-lactamase FRET activation; AID 865; shares compounds with GALR2 ag; activation, % at 5.6 µM; hit rate 10% among 460;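 active = activation above the screen-wide mean activation plus 3 SD, cut at about 8% in these data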;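 also: 0% = DMSO with PBS wells and 100% = thapsigargin positive control wells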
# The depositor's hits bear a star; / = no result given; ! = not confirmed by another sample. The entries come from a sample that favours hits as a whole. Rule as the data show it, unless noted: active = inhibition above about 30%; inactive = the rest.
SMILES,S1P2 agonist,GALR2 antag,PostGolgi yeast,S1P2 blocker,PostGolgi ctrl,GALR2 ag,GALR2 agon conf,BLA act counter
COc1c(Cl)cc(Cl)cc1C(=O)n1nc(C)cc1C,-1,2,/,-11,/,-1,/,/
Cc1ccccc1[C@@H]1C(C#N)=C(N)S[C@H]1C(=O)c1ccccc1,-4,2,5,-10,21,-2,/,/
Cc1cccn2c(=O)c(/C=C(\C#N)S(=O)(=O)c3ccccc3)c(N3CCC(C(N)=O)CC3)nc12,-2,-2,5,0,5,-1,/,/
Cc1ccccc1-n1c(O)c(/C=N/N2CCCCC2c2cccnc2)c(=O)[nH]c1=O (configuration not stated),/,-9,/,/,/,-1,/,/
CCS(=O)(=O)N1CCN(c2cccc(C)c2C)CC1,-6,-5,-3,8,0,17*,-1,-2
COc1ccc(Cn2c(SCc3ccccc3C)nc3cc(OC)c(OC)cc3c2=N)cc1,-6,-8,-1,6,67*,9.1*,8.8*,6
O=C(NC1CCCCC1)c1sc(N2CCOCC2)nc1-c1ccccc1,/,3,/,/,/,-1,/,/
Cc1c(/C=N/NC(=O)c2ccc3c(c2)OCO3)cnn1C,-3,12,4,-8,6,0,/,/
Cc1ccc(-c2nn(CC(N)=O)c(=O)c3ccccc23)cc1S(=O)(=O)N(C)C,-6,-1,2,-5,20,34*,0,-1
Cn1c(SCC(=O)N2CCOCC2)nc2sc3c(c2c1=O)CCCC3,-4,-11,-5,0,5,-1,/,/
O=S(=O)(c1ccc(N2CCN(CCO)CC2)nc1)N1CCCCC1,-1,-19,/,-16,/,22*,-1,-2
CC1(C)Oc2ccccc2OC1(O)c1ccc2ccccc2n1 (configuration not stated),/,4,/,/,/,-2,/,/
O=C(Cn1cnc2cc([N+](=O)[O-])ccc2c1=O)NC(c1ccccc1)c1ccccc1,/,7,/,/,/,-1,/,/
CCN(CC)c1ccc(NC(=O)Cn2c(C(C)NC(=O)c3ccccc3)nc3ccccc32)cc1 (configuration not stated),/,-13,/,/,/,11*,-1,-3
CNc1ccc(/C=C/C(=O)c2cccc3ccccc23)cc1[N+](=O)[O-],/,0,/,/,/,-2,/,/
COc1ccc(C2=NOC(C(=O)NCc3ccc(F)cc3)C2)cc1OC (configuration not stated),2,8,3,-14,4,10,1,-1
Cc1ccc(S(=O)(=O)Cn2nnnc2C(c2ccccc2)N2CCN(c3ccccc3)CC2)cc1 (configuration not stated),-11,18,/,-2,/,29*,-1,-4
O=C(NCCc1ccccc1)c1ccc(CS(=O)(=O)Cc2ccccc2F)o1,-1,-2,10,3,-1,9,-1,-1
CCOC(=O)CS(=O)(=O)c1nc(-c2ccc(F)cc2)cc(C(F)(F)F)n1,/,51*,8,/,48*,9.3*,3,-9
O=C(COC(=O)c1cc(S(=O)(=O)N2CCOCC2)ccc1F)c1ccc[nH]1,/,-6,/,/,/,-2,/,/
CON/C=C(\C=Nc1ccc(C(F)(F)F)cc1)c1ncc(C(F)(F)F)cc1Cl,-3,10,9,10,4,-2,/,/
COc1ccc(NC(=O)CCNS(=O)(=O)c2ccc3c(c2)c(=O)n(C)c(=O)n3C)c(OC)c1,/,7,/,/,/,-2,/,/
O=C(Nc1ccccc1-c1ccccc1)c1ccc(Br)o1,2,-12,-2,-20,35*,13*,0,-1
CCC(C)N=CC1=C(O)C(C(=O)OC)C(C)(C)CC1=O (configuration not stated),-7,-3,/,-5,/,49*,0,-1
CCOc1ccc(S(=O)(=O)N2CCCC2)cc1,-2,-7,-13,-4,-9,-2,/,/
SMILES,S1P2 agonist,GALR2 antag,PostGolgi yeast,S1P2 blocker,PostGolgi ctrl,GALR2 ag,GALR2 agon conf,BLA act counter
O=c1[nH]ncn2cccc12,-5,-12,-4,9,-2,25*,-1,-2
CC1=CC(C)(C)[N+](C)=CN1c1ccccc1,/,-2,/,/,/,-1,/,/
COc1ccc(CCNC(=O)CN2CCOc3ccccc32)cc1OC,/,-3,/,/,/,18*,-1,-1
c1ccc(-c2cn3nc(-c4ccccc4)c(-c4ccccc4)nc3n2)cc1,-1,19,10,31,23,9,2,0
Cc1ccc(-n2nc3cc(C)c(N)cc3n2)cc1,3,9,-3,-17,19,10,2,4
Cc1cc(C)c2nc(NNC(=O)c3ccc(S(=O)(=O)N4CC(C)CC(C)C4)cc3)sc2c1 (configuration not stated),/,11,/,/,/,44*,14*,2
O=C(Nc1ccc(N2CCOCC2)cc1)c1cc2ccccc2o1,/,-7,-3,/,2,-1,/,/
Cc1cccc2sc(NNC(=O)c3ccc(S(=O)(=O)N4CC(C)CC(C)C4)cc3)nc12 (configuration not stated),/,8,/,/,/,33*,8,-3
Clc1ccc(OCc2nnc3n2N=C(c2ccc4c(c2)OCCO4)CS3)c(Cl)c1,/,10,-5,/,11,-1,/,/
O=C(CC(c1ccccc1)c1ccccc1)OCn1nnc2ccccc2c1=O,-4,1,5,-2,27,-2,/,/
CC(NC1CCCC1)C(=O)Nc1ccccc1-c1ccccc1 (configuration not stated),-9,9,-5,-10,-3,12*,-1,-1
CN1/C(=C\C(=O)c2cccs2)C(C)(C)c2ccccc21,/,4,/,/,/,4,/,/
Cc1cc2c3c(c1)C(C)(c1ccccc1)CC(C)(C)N3C(=O)C21C(C#N)=C(N)OC2=C1C(=O)CC(C)(C)C2 (configuration not stated),1,-26,2,-14,13,18*,8,15*
CCC(C)(C)NC(=O)C(c1cccn1C)N(Cc1ccc(OC)cc1)C(=O)Cn1nnc2ccccc21 (configuration not stated),-2,1,/,3,/,9,6,7
CC(=O)c1cc(C)ccc1OC(=O)c1ccco1,-2,6,3,11,8,11*,-1,2
O=C(Cc1cc(=O)oc2cc(O)ccc12)NCC1CCC(C(=O)O)CC1 (configuration not stated),4,0,12,-4,11,9,1,3
COC(=O)CCC(=O)NC(=S)Nc1sc(C)c(C)c1C(N)=O,/,9,/,/,/,1,/,/
CSc1nnc(-c2sc3cc(C(F)(F)F)cnc3c2-c2ccccc2)n1C,-2,-20,-5,14,6,2,/,/
CCOC(=O)c1ccc(NC(=O)CCc2ccc(CC)o2)cc1,-2,-6,-2,1,-2,8,-1,0
Cc1ccc(S(=O)(=O)c2cc3c(=O)n4ccccc4nc3n(Cc3ccco3)c2=N)cc1,0,13,-7,-7,-1,2,/,/
COC(=O)c1c(C)[nH]c(C(=O)CSc2nnnn2-c2ccccc2)c1C,-6,-5,-19,2,8,99*,0,-2
c1ccc2[nH]c(-c3ccnc4ccccc34)nc2c1,1,15,3,-28,11,12*!,-2,-5

# Screens (PubChem)
